# Measured values: ChEMBL document CHEMBL1961873, “Compounds: GSK PKIS; Assays: Nanosyn kinase panel” (2012)
# Where “and” joins values, the source holds several entries; their conditions need not be identical. Equal entries are not always repeated.
# Assays:
# [1] = system: Epidermal growth factor receptor (Homo sapiens), P00533 [T790M]; conditions: at 1 µM
# [2] = system: Epidermal growth factor receptor (Homo sapiens), P00533 [L858R,T790M]; conditions: at 0.1 µM
# [3] = system: Epidermal growth factor receptor (Homo sapiens), P00533 [L858R,T790M]; conditions: at 1 µM
# [4] = target: Ephrin type-A receptor 2 (Homo sapiens) (UniProt P29317); conditions: at 0.1 µM
# Ephrin type-A receptor 2 (Homo sapiens), sequence (P29317 whole entry): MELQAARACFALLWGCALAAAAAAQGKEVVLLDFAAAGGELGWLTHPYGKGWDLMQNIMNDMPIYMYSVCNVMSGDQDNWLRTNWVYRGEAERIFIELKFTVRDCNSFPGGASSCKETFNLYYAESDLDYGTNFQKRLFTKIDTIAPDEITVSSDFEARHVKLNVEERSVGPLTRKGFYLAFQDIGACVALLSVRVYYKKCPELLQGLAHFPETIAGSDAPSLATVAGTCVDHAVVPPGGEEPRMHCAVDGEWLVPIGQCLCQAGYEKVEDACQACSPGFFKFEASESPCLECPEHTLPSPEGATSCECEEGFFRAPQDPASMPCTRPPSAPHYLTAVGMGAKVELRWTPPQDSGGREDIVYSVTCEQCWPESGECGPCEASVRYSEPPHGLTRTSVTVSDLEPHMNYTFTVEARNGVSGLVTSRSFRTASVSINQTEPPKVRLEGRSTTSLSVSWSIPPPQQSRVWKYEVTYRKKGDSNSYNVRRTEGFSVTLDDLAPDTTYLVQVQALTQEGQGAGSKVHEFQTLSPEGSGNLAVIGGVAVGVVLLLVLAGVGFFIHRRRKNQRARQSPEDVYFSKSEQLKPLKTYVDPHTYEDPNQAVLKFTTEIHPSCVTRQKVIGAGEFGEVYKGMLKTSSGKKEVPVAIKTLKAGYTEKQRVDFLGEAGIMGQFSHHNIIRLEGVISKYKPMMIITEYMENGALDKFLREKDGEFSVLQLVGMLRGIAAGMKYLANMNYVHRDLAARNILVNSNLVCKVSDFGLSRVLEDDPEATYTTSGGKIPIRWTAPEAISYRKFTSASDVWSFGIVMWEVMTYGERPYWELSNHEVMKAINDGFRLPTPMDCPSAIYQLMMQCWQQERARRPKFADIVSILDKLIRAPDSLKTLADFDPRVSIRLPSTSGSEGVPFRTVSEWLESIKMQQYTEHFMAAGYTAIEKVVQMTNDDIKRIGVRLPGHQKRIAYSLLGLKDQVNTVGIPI
# [5] = target: Ephrin type-A receptor 2 (Homo sapiens) (UniProt P29317); conditions: at 1 µM
# [6] = target: T1, Ephrin type-A receptor 3 (Homo sapiens) (UniProt P29320); conditions: at 0.1 µM
# T1 sequence (whole entry): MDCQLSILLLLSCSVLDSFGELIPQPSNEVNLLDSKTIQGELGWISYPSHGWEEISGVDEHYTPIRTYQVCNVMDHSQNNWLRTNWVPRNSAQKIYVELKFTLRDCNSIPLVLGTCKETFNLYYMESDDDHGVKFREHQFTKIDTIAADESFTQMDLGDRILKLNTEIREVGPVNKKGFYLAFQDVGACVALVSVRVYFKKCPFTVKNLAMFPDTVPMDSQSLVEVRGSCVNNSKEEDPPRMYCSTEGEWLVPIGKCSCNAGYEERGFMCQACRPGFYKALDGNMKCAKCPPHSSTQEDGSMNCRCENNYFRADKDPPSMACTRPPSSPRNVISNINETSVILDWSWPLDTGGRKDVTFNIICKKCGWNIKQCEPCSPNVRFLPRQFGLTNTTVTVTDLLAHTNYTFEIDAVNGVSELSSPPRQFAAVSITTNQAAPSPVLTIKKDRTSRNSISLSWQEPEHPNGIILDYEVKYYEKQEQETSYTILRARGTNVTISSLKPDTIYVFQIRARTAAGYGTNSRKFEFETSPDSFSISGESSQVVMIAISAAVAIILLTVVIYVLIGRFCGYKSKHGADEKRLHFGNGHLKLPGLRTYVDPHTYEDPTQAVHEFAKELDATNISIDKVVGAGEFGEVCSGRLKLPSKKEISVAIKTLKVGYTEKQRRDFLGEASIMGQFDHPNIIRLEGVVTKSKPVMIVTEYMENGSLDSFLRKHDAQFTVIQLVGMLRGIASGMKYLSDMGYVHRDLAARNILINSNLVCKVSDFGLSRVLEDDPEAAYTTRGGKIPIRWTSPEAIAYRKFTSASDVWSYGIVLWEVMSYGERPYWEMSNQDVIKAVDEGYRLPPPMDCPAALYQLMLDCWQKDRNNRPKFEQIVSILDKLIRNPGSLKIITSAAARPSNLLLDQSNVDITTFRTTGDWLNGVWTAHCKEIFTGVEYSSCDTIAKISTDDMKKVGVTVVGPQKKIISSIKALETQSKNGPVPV
# [7] = target: T1, Ephrin type-A receptor 3 (Homo sapiens); conditions: at 1 µM
# [8] = target: Ephrin type-A receptor 4 (Homo sapiens) (UniProt P54764); conditions: at 0.1 µM
# Ephrin type-A receptor 4 (Homo sapiens), sequence (P54764 whole entry): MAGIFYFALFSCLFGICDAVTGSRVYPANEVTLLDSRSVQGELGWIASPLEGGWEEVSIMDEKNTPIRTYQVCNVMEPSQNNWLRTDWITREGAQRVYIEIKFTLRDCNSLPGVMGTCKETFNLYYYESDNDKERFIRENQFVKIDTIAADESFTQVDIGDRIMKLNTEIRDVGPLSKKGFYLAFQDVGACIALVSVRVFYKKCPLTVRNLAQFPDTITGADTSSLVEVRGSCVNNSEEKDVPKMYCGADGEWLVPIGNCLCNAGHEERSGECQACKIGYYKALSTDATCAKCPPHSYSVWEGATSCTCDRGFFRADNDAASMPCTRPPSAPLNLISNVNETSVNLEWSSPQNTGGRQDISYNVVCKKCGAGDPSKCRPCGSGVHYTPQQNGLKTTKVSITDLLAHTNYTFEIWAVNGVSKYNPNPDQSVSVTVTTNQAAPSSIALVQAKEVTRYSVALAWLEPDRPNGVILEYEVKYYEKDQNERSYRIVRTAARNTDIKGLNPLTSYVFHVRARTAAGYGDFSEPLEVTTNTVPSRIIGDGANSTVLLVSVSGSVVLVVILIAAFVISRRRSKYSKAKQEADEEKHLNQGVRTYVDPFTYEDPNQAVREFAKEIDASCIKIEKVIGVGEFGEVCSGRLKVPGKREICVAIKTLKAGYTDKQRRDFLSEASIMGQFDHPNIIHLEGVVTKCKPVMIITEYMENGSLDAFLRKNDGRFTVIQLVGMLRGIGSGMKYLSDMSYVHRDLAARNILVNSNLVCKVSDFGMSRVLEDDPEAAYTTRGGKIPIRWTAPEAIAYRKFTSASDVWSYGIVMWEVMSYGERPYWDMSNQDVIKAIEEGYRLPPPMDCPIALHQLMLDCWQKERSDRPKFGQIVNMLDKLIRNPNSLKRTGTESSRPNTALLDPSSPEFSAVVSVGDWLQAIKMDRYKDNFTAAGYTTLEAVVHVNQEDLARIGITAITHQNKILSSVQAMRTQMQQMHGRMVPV
# [9] = target: Ephrin type-A receptor 4 (Homo sapiens) (UniProt P54764); conditions: at 1 µM
# [10] = target: T2, Ephrin type-B receptor 2 (Homo sapiens) (UniProt P29323); conditions: at 0.1 µM;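 further: reported as mean inhibition of EPHB2, from the GSK PKIS dataset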
# T2 sequence (whole entry): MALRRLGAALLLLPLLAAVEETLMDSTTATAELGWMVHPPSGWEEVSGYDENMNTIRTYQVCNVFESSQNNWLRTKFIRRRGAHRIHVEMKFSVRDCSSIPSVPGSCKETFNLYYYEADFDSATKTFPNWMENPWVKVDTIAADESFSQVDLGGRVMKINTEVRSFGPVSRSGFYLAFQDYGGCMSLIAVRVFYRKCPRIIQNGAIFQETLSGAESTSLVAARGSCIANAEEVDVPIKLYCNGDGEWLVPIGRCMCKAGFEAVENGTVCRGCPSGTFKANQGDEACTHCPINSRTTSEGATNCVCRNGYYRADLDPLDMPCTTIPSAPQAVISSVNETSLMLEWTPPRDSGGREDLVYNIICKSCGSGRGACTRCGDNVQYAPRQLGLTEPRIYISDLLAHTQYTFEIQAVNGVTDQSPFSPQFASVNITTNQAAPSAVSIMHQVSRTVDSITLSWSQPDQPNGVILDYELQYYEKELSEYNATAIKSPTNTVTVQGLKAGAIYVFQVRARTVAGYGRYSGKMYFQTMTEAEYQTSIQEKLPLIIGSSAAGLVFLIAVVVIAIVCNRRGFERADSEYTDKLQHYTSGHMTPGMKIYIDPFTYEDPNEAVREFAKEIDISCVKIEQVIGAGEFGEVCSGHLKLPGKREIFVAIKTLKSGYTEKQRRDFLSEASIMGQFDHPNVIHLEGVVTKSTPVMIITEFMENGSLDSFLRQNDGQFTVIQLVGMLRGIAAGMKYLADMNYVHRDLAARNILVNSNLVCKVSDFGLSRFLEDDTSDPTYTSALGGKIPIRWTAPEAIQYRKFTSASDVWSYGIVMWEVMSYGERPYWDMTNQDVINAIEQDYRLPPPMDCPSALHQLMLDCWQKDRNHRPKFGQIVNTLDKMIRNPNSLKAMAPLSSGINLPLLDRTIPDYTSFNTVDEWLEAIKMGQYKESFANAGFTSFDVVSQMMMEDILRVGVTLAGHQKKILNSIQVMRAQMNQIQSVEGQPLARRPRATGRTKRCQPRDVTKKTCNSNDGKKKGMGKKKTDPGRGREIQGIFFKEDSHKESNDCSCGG
# Epidermal growth factor receptor (Homo sapiens), P00533 [L858R,T790M], sequence (P00533 whole entry T790M/L858R, looked up): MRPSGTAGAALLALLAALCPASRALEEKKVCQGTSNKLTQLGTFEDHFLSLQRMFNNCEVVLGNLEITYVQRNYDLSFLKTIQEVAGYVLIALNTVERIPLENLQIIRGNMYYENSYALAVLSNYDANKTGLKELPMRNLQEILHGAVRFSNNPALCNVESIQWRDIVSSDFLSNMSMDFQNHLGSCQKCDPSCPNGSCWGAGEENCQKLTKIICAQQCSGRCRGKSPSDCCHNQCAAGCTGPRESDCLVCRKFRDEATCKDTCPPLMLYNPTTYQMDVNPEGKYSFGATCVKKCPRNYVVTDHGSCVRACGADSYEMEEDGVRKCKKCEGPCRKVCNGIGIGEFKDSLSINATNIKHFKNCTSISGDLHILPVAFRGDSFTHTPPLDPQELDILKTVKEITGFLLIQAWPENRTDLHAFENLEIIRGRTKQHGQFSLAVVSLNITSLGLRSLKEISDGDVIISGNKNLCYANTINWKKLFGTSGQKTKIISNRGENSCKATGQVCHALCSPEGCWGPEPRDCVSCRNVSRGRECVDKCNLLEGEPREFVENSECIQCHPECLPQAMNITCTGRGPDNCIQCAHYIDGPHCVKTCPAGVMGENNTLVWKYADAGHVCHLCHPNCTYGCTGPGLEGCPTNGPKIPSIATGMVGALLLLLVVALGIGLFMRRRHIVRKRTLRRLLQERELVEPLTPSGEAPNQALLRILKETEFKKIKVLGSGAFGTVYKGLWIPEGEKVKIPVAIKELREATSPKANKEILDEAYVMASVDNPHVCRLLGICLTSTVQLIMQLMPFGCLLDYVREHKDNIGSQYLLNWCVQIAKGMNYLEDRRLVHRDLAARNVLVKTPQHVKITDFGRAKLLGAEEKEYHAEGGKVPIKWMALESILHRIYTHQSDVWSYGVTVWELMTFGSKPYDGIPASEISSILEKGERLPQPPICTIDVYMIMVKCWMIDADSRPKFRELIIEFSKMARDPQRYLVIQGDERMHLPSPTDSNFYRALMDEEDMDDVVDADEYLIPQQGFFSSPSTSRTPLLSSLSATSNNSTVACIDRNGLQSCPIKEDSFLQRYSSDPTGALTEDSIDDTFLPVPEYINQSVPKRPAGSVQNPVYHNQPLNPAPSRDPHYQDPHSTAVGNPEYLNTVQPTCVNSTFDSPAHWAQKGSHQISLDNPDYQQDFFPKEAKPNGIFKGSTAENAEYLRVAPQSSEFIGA
# Epidermal growth factor receptor (Homo sapiens), P00533 [T790M], sequence (P00533 whole entry T790M): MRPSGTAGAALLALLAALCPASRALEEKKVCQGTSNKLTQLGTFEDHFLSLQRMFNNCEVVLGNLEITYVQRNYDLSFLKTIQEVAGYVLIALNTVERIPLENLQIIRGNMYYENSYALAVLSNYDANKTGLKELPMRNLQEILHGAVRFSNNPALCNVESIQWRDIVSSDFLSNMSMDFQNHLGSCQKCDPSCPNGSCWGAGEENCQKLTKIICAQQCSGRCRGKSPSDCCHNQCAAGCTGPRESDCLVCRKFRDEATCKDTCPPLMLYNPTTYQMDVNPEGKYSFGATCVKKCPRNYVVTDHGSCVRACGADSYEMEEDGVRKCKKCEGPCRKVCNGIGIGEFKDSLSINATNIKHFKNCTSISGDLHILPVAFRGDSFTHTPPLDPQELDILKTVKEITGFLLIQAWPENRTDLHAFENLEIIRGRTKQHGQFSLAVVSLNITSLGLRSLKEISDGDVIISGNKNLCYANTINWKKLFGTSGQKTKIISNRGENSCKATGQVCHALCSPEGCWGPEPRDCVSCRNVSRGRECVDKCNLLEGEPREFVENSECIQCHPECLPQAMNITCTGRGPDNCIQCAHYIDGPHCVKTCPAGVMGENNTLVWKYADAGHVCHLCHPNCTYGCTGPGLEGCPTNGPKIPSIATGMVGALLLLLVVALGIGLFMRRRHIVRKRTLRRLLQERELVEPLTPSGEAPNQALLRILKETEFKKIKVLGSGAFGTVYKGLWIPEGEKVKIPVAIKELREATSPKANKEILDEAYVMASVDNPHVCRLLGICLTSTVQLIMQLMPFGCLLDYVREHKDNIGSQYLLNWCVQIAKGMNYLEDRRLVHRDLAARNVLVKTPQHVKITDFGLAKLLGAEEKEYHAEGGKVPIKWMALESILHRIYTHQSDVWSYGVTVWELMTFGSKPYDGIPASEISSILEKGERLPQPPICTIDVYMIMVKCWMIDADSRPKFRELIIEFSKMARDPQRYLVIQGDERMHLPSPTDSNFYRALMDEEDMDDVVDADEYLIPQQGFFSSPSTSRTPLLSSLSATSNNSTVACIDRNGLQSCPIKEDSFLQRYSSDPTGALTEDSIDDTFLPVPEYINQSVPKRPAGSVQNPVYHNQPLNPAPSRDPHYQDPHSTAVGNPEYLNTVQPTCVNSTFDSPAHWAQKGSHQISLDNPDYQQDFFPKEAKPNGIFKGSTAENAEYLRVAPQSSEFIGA
structure (smiles),measurement,setting,value
O=C(Nc1n[nH]c2nnc(-c3cccnc3)cc12)C1CC1,inhibition,[1],-0.7%
same,inhibition,[2],-0.13%
same,inhibition,[3],-0.34%
same,inhibition,[4],-3.08%
same,inhibition,[5],-2.73%
same,inhibition,[6],-1.3%
same,inhibition,[7],-0.05%
same,inhibition,[8],0.83%
same,inhibition,[9],2.33%
same,inhibition,[10],0.05%
CN1CCC(C(=O)Nc2n[nH]c3nc(-c4ccc(O)cc4)c(Br)cc23)CC1,inhibition,[1],2.93% and 1.04%
same,inhibition,[2],-0.55% and -2.98%
same,inhibition,[3],1.4% and -0.59%
same,inhibition,[4],-3.15% and 0%
same,inhibition,[5],-2.77% and -1.38%
same,inhibition,[6],-0.96% and 1.14%
same,inhibition,[7],-1.23% and 3.96%
same,inhibition,[8],7.94% and 4.03%
same,inhibition,[9],10.9% and 9.16%
same,inhibition,[10],2.8% and -0.98%
COc1c(C(N)=O)cc(-c2ccc(Cl)cc2)cc1-c1ccc(S(N)(=O)=O)cc1,inhibition,[1],3.77%
same,inhibition,[2],-1.73%
same,inhibition,[3],0.63%
same,inhibition,[4],1.79%
same,inhibition,[5],1.53%
same,inhibition,[6],3.06%
same,inhibition,[7],4.11%
same,inhibition,[8],8.42%
same,inhibition,[9],10.1%
same,inhibition,[10],8.67%
O=C(O[C@H]1CN[C@H](C#Cc2cc3ncnc(Nc4ccc5c(ccn5Cc5cc(F)ccc5F)c4)c3s2)C1)N1CCOCC1,inhibition,[1],50.3%
same,inhibition,[2],4.66%
same,inhibition,[3],9.08%
same,inhibition,[4],0.75%
same,inhibition,[5],0.06%
same,inhibition,[6],4.84%
same,inhibition,[7],4.4%
same,inhibition,[8],6.87%
same,inhibition,[9],3.19%
same,inhibition,[10],5.25%
COc1ccccc1-c1cc(/C=C2\C(=O)Nc3ncc(Br)cc32)cc(Br)c1O,inhibition,[1],1.53%
same,inhibition,[2],1.24%
same,inhibition,[3],4.48%
same,inhibition,[4],1.75%
same,inhibition,[5],3.18%
same,inhibition,[6],4.45%
same,inhibition,[7],5.49%
same,inhibition,[8],9.58%
same,inhibition,[9],6.4%
same,inhibition,[10],6.05%
O=C(O[C@H]1CN[C@H](C#Cc2cc3ncnc(Nc4ccc5c(cnn5Cc5ccccc5)c4)c3s2)C1)N1CCOCC1,inhibition,[1],9.06%
same,inhibition,[2],-5.39%
same,inhibition,[3],-1.26%
same,inhibition,[4],-1.74%
same,inhibition,[5],-2.68%
same,inhibition,[6],-0.31%
same,inhibition,[7],0.9%
same,inhibition,[8],-0.59%
same,inhibition,[9],1.79%
same,inhibition,[10],-3.66%
CCOc1ccc2c(-c3ccnc(Nc4cc(OC)cc(C(F)(F)F)c4)n3)cnn2n1,inhibition,[1],0.47%
same,inhibition,[2],0.87%
same,inhibition,[3],-2.16%
same,inhibition,[4],-2.58%
same,inhibition,[5],-0.79%
same,inhibition,[6],-0.82%
same,inhibition,[7],1.98%
same,inhibition,[8],2.94%
same,inhibition,[9],6.63%
same,inhibition,[10],3.54%
COc1cccc(-n2ncc3c(N/N=C/c4ccc(C(=O)NCCN(C)C)cc4)ncnc32)c1,inhibition,[1],4.06%
same,inhibition,[2],4.3%
same,inhibition,[3],25.9%
same,inhibition,[4],1.33%
same,inhibition,[5],5.44%
same,inhibition,[6],3.11%
same,inhibition,[7],6.35%
same,inhibition,[8],2.76%
same,inhibition,[9],15.9%
same,inhibition,[10],14.1%
N#Cc1ccc2c(-c3ccnc(NC4CC4)n3)c(-c3ccc(F)cc3)nn2c1,inhibition,[1],2.72%
same,inhibition,[2],1.77%
same,inhibition,[3],2.17%
same,inhibition,[4],-2.09%
same,inhibition,[5],-0.16%
same,inhibition,[6],1.29%
same,inhibition,[7],4.31%
same,inhibition,[8],5.96%
same,inhibition,[9],15.6%
same,inhibition,[10],8.8%
CNC(=O)c1cncc(/C=C/c2ccccc2C)c1,inhibition,[1],4.37%
same,inhibition,[2],1.98%
same,inhibition,[3],6.74%
same,inhibition,[4],2.22%
same,inhibition,[5],3.92%
same,inhibition,[6],6.53%
same,inhibition,[7],6.47%
same,inhibition,[8],11.7%
same,inhibition,[9],26.1%
same,inhibition,[10],7.84%
CS(=O)(=O)CCNCc1ccoc1-c1ccc2ncnc(Nc3ccc(OCc4ccccc4)cc3)c2c1,inhibition,[1],4.58%
same,inhibition,[2],-0.19%
same,inhibition,[3],-0.52%
same,inhibition,[4],-2.48%
same,inhibition,[5],-2.19%
same,inhibition,[6],0.44%
same,inhibition,[7],2.32%
same,inhibition,[8],4.33%
same,inhibition,[9],6.25%
same,inhibition,[10],4.8%
COc1ccc2ncn(-c3cc(O[C@H](C)c4ccccc4C(F)(F)F)c(C(N)=O)s3)c2c1,inhibition,[1],-1.39%
same,inhibition,[2],-1.39%
same,inhibition,[3],-0.48%
same,inhibition,[4],-3.1%
same,inhibition,[5],-4.03%
same,inhibition,[6],0.39%
same,inhibition,[7],2.63%
same,inhibition,[8],0.27%
same,inhibition,[9],0.47%
same,inhibition,[10],1.25%
CS(=O)(=O)CCNCc1ccc(-c2ccc3ncnc(Nc4ccc(OCc5ccccc5)cc4)c3c2)o1,inhibition,[1],12.4%
same,inhibition,[2],0.12%
same,inhibition,[3],4.35%
same,inhibition,[4],1.77%
same,inhibition,[5],1.18%
same,inhibition,[6],5.21%
same,inhibition,[7],5.62%
same,inhibition,[8],9.98%
same,inhibition,[9],11.5%
same,inhibition,[10],6.07%
CCS(=O)(=O)c1ccc(OC)c(Nc2ncc(-c3cccc(C(C)=O)c3)o2)c1,inhibition,[1],4.71%
same,inhibition,[2],1.19%
same,inhibition,[3],7.18%
same,inhibition,[4],3.84%
same,inhibition,[5],2.23%
same,inhibition,[6],3.51%
same,inhibition,[7],6.85%
same,inhibition,[8],9.55%
same,inhibition,[9],16.9%
same,inhibition,[10],9.45%
Cn1c(-c2nonc2N)nc2cnccc21,inhibition,[1],0.67%
same,inhibition,[2],-1.07%
same,inhibition,[3],-0.94%
same,inhibition,[4],1.97%
same,inhibition,[5],1.07%
same,inhibition,[6],6.89%
same,inhibition,[7],4.47%
same,inhibition,[8],7.88%
same,inhibition,[9],4.19%
same,inhibition,[10],4.59%
NS(=O)(=O)c1ccc(N/N=C2\C(=O)Nc3ccc(C(=O)NCc4ccncc4)cc32)cc1,inhibition,[1],5.2%
same,inhibition,[2],0.1%
same,inhibition,[3],2.72%
same,inhibition,[4],1.72%
same,inhibition,[5],1.75%
same,inhibition,[6],4.4%
same,inhibition,[7],3.58%
same,inhibition,[8],8.7%
same,inhibition,[9],15%
same,inhibition,[10],4.03%
Nc1nonc1-c1nc2cnccc2n1C1CC1,inhibition,[1],0.41% and 1.8%
same,inhibition,[2],0.14% and 3.74%
same,inhibition,[3],5.5% and 7.11%
same,inhibition,[4],1.3% and -6.99%
same,inhibition,[5],0.04% and -7.28%
same,inhibition,[6],3.71% and -1.91%
same,inhibition,[7],3.7% and -1.81%
same,inhibition,[8],6.99% and 5.79%
same,inhibition,[9],5.96% and 2.69%
same,inhibition,[10],10.5% and 2.91%
CNC(=O)c1sc(-n2cnc3cc(OC)c(OC)cc32)cc1OCc1ccccc1C(F)(F)F,inhibition,[1],0.02%
same,inhibition,[2],0.49%
same,inhibition,[3],1.43%
same,inhibition,[4],2.6%
same,inhibition,[5],2.61%
same,inhibition,[6],3.26%
same,inhibition,[7],7.45%
same,inhibition,[8],7.55%
same,inhibition,[9],13.2%
same,inhibition,[10],5.44%
COc1cc(Nc2ncc(-c3ccccc3)o2)cc(OC)c1,inhibition,[1],1.99%
same,inhibition,[2],0.93%
same,inhibition,[3],0.21%
same,inhibition,[4],2.21%
same,inhibition,[5],2.39%
same,inhibition,[6],3.02%
same,inhibition,[7],8.57%
same,inhibition,[8],8.98%
same,inhibition,[9],13.7%
same,inhibition,[10],8.98%
